What was measured:
Experiment in all cases: DAPPL (digital affinity profiling via proximity ligation, sequencing); 10 mM Tris-HCl pH 7.5, 50 mM NaCl, 1 mM DTT, 4% glycerol, room temperature, 30 min; GST-TFs on glutathione beads, 16-mer random dsDNA library, 0.1% formaldehyde crosslink after washing; high values mean tight binding
Conditions in all cases: protein: recombinant; tags: N-terminal GST; dsDNA, one strand shown
[1] = target: T1, ERF (Homo sapiens, UniProt P50548 1-548)
T1 sequence: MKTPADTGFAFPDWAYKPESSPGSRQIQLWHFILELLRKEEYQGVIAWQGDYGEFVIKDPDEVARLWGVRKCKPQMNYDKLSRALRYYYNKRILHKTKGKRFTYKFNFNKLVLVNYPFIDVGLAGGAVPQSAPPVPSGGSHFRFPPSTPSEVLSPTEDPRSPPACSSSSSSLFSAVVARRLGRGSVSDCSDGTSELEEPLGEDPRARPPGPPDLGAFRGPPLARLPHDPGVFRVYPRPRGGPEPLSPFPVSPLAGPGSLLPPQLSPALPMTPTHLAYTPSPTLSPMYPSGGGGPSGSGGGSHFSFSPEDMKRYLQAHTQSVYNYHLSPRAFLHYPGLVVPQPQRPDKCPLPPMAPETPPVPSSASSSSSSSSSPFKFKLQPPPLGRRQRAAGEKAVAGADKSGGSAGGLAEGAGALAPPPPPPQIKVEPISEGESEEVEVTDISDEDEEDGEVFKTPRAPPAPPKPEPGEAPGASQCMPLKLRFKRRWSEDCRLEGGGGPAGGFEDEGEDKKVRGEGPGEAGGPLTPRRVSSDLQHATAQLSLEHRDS
Method in brief: (§1)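 The binding signal reported is, for every hexamer, its read frequency for a factor over its read frequency for the tag-only sample. Reads came from pools of yeast-expressed, GST-fused human transcription factors on glutathione beads, barcoded with DNA and mixed with that sample, which were incubated with 200 nmole of a random double-stranded 16-mer DNA library in Tris/NaCl/DTT/glycerol buffer at room temperature for 30 min. After washing, the pools were crosslinked with 0.1% formaldehyde, proximity-ligated with BsaI/T4 ligase for 1 h at 37 °C, PCR-amplified and sequenced on an Illumina NextSeq500.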

[2] = target: T2, ETV3L (Homo sapiens, UniProt Q6ZN32 1-361)
T2 sequence: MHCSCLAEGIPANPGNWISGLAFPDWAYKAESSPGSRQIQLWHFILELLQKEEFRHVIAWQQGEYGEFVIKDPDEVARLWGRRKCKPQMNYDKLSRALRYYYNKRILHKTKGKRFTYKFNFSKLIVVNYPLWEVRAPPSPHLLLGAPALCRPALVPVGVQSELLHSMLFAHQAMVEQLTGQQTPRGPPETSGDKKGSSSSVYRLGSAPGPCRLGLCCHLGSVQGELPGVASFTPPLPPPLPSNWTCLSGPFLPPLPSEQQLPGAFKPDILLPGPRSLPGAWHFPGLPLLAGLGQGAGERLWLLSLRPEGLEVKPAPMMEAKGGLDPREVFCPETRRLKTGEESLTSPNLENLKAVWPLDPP
Method in brief: as §1

[3] = target: T3, ETS2 (Homo sapiens, UniProt P15036 1-469)
T3 sequence: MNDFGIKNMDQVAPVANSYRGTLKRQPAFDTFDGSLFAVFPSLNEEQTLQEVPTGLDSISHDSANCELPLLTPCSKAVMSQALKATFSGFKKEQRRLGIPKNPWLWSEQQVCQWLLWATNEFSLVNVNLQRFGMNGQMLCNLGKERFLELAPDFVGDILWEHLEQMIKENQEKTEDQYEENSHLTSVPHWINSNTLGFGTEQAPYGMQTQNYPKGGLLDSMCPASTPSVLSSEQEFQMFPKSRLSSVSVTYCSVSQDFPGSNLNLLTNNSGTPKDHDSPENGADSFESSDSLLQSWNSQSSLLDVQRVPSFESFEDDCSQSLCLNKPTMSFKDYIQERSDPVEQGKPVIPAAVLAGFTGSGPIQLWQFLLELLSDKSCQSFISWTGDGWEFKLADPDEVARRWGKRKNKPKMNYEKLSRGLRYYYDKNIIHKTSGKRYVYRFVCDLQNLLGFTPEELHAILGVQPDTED
Method in brief: as §1

[4] = target: T4, SPDEF (Homo sapiens, UniProt O95238 1-335)
T4 sequence: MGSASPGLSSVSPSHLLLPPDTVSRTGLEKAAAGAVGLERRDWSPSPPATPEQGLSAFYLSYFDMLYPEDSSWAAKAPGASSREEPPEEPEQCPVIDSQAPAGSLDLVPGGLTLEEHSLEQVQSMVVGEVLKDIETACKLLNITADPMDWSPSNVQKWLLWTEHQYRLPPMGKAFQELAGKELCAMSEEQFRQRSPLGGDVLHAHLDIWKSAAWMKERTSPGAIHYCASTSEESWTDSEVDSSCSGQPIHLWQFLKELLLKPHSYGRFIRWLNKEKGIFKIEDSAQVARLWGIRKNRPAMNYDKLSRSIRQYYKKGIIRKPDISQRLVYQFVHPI
Method in brief: as §1

[5] = target: T5, ETV7 (Homo sapiens, UniProt Q9Y603 1-341)
T5 sequence: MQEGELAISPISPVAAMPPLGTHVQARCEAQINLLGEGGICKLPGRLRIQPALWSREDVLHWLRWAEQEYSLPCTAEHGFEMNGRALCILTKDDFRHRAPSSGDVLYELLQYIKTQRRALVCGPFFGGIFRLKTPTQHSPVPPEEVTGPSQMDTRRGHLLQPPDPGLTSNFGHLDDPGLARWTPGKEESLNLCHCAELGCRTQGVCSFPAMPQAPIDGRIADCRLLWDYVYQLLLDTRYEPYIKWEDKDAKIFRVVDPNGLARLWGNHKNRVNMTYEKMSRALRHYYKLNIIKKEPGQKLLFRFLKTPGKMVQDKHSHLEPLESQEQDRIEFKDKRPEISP
Method in brief: as §1

[6] = target: T6, ELF5 (Homo sapiens, UniProt Q9UKW6-2 1-255)
T6 sequence: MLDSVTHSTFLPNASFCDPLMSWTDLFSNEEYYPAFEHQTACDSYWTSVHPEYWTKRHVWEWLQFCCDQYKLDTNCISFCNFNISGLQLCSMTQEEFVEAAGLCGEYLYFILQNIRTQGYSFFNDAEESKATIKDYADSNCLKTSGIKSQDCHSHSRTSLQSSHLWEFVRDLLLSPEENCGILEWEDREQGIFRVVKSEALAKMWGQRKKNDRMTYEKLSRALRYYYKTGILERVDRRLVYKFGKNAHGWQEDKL
Method in brief: as §1

[7] = target: ETV6 (Homo sapiens, UniProt P41212 1-452)
Chain of ETV6 (P41212 whole entry): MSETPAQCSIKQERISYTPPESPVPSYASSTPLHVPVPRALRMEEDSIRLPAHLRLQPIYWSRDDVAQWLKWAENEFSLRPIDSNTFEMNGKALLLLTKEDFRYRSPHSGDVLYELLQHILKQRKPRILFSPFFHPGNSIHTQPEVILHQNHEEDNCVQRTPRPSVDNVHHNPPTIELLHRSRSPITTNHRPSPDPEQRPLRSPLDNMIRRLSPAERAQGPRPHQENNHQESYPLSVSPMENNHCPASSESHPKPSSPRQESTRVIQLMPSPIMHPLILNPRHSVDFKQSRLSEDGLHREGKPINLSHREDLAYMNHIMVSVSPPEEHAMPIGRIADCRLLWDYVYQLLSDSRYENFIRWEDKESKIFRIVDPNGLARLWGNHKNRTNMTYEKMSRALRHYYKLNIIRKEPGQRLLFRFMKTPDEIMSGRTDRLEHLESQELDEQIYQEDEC
Method in brief: as §1

[8] = target: T7, ETV3 (Homo sapiens, UniProt P41162-2 1-143)
T7 sequence: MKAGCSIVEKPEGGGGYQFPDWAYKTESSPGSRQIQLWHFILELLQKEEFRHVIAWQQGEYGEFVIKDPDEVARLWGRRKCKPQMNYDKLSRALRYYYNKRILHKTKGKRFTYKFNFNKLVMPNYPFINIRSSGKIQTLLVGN
Method in brief: as §1

Sequence | binding signal [1] | binding signal [2] | binding signal [3] | binding signal [4] | binding signal [5] | binding signal [6] | binding signal [7] | binding signal [8]
TGTCTG | 1.09 fold enrichment (6-mer frequency, TF over GST control) | 1.05 fold enrichment (6-mer frequency, TF over GST control) | 1.09 fold enrichment (6-mer frequency, TF over GST control) | 1.15 fold enrichment (6-mer frequency, TF over GST control) | 1.02 fold enrichment (6-mer frequency, TF over GST control) | 1.15 fold enrichment (6-mer frequency, TF over GST control) | 1.12 fold enrichment (6-mer frequency, TF over GST control) | –
CTAAAA | 1.2 fold enrichment (6-mer frequency, TF over GST control) | 1.2 fold enrichment (6-mer frequency, TF over GST control) | 1.21 fold enrichment (6-mer frequency, TF over GST control) | 1.19 fold enrichment (6-mer frequency, TF over GST control) | 1.1 fold enrichment (6-mer frequency, TF over GST control) | 1.11 fold enrichment (6-mer frequency, TF over GST control) | 1.15 fold enrichment (6-mer frequency, TF over GST control) | 1.12 fold enrichment (6-mer frequency, TF over GST control)
GCAAAT | 1.11 fold enrichment (6-mer frequency, TF over GST control) | 1.05 fold enrichment (6-mer frequency, TF over GST control) | 1.01 fold enrichment (6-mer frequency, TF over GST control) | 1.11 fold enrichment (6-mer frequency, TF over GST control) | 1.04 fold enrichment (6-mer frequency, TF over GST control) | 1.01 fold enrichment (6-mer frequency, TF over GST control) | 1 fold enrichment (6-mer frequency, TF over GST control) | –
TATAAG | 1.2 fold enrichment (6-mer frequency, TF over GST control) | 1.21 fold enrichment (6-mer frequency, TF over GST control) | 1.17 fold enrichment (6-mer frequency, TF over GST control) | 1.2 fold enrichment (6-mer frequency, TF over GST control) | 1.18 fold enrichment (6-mer frequency, TF over GST control) | 1.16 fold enrichment (6-mer frequency, TF over GST control) | 1.19 fold enrichment (6-mer frequency, TF over GST control) | 1.15 fold enrichment (6-mer frequency, TF over GST control)
TGACCA | 1.31 fold enrichment (6-mer frequency, TF over GST control) | 1.32 fold enrichment (6-mer frequency, TF over GST control) | 1.23 fold enrichment (6-mer frequency, TF over GST control) | 1.24 fold enrichment (6-mer frequency, TF over GST control) | 1.15 fold enrichment (6-mer frequency, TF over GST control) | 1.16 fold enrichment (6-mer frequency, TF over GST control) | 1.27 fold enrichment (6-mer frequency, TF over GST control) | 1.23 fold enrichment (6-mer frequency, TF over GST control)
TTCAGT | 1.09 fold enrichment (6-mer frequency, TF over GST control) | 1.13 fold enrichment (6-mer frequency, TF over GST control) | 1 fold enrichment (6-mer frequency, TF over GST control) | 1.07 fold enrichment (6-mer frequency, TF over GST control) | 1.04 fold enrichment (6-mer frequency, TF over GST control) | 1.05 fold enrichment (6-mer frequency, TF over GST control) | 1.06 fold enrichment (6-mer frequency, TF over GST control) | –
ACCTCC | 1.35 fold enrichment (6-mer frequency, TF over GST control) | 1.49 fold enrichment (6-mer frequency, TF over GST control) | 1.41 fold enrichment (6-mer frequency, TF over GST control) | 1.5 fold enrichment (6-mer frequency, TF over GST control) | 1.4 fold enrichment (6-mer frequency, TF over GST control) | 1.49 fold enrichment (6-mer frequency, TF over GST control) | 1.4 fold enrichment (6-mer frequency, TF over GST control) | 1.33 fold enrichment (6-mer frequency, TF over GST control)
CGTCAA | 1.13 fold enrichment (6-mer frequency, TF over GST control) | 1.09 fold enrichment (6-mer frequency, TF over GST control) | 1.16 fold enrichment (6-mer frequency, TF over GST control) | 1.15 fold enrichment (6-mer frequency, TF over GST control) | 1.09 fold enrichment (6-mer frequency, TF over GST control) | 1.08 fold enrichment (6-mer frequency, TF over GST control) | 1.15 fold enrichment (6-mer frequency, TF over GST control) | 1.06 fold enrichment (6-mer frequency, TF over GST control)
TAGGGT | 1.15 fold enrichment (6-mer frequency, TF over GST control) | 1.03 fold enrichment (6-mer frequency, TF over GST control) | 1.02 fold enrichment (6-mer frequency, TF over GST control) | 1.12 fold enrichment (6-mer frequency, TF over GST control) | 1.11 fold enrichment (6-mer frequency, TF over GST control) | 1.06 fold enrichment (6-mer frequency, TF over GST control) | 1.04 fold enrichment (6-mer frequency, TF over GST control) | –
GCTTTT | 1.16 fold enrichment (6-mer frequency, TF over GST control) | 1.12 fold enrichment (6-mer frequency, TF over GST control) | 1.17 fold enrichment (6-mer frequency, TF over GST control) | 1.09 fold enrichment (6-mer frequency, TF over GST control) | 1.21 fold enrichment (6-mer frequency, TF over GST control) | 1.06 fold enrichment (6-mer frequency, TF over GST control) | 1.22 fold enrichment (6-mer frequency, TF over GST control) | 1.15 fold enrichment (6-mer frequency, TF over GST control)
CTCATC | 1.44 fold enrichment (6-mer frequency, TF over GST control) | 1.5 fold enrichment (6-mer frequency, TF over GST control) | 1.32 fold enrichment (6-mer frequency, TF over GST control) | 1.39 fold enrichment (6-mer frequency, TF over GST control) | 1.23 fold enrichment (6-mer frequency, TF over GST control) | 1.44 fold enrichment (6-mer frequency, TF over GST control) | 1.37 fold enrichment (6-mer frequency, TF over GST control) | 1.48 fold enrichment (6-mer frequency, TF over GST control)
GGTTTG | 1.26 fold enrichment (6-mer frequency, TF over GST control) | 1.16 fold enrichment (6-mer frequency, TF over GST control) | 1.15 fold enrichment (6-mer frequency, TF over GST control) | 1.06 fold enrichment (6-mer frequency, TF over GST control) | 1.11 fold enrichment (6-mer frequency, TF over GST control) | 1.16 fold enrichment (6-mer frequency, TF over GST control) | 1.17 fold enrichment (6-mer frequency, TF over GST control) | 1.25 fold enrichment (6-mer frequency, TF over GST control)
ATCCCA | 1.21 fold enrichment (6-mer frequency, TF over GST control) | 1.1 fold enrichment (6-mer frequency, TF over GST control) | 1.03 fold enrichment (6-mer frequency, TF over GST control) | 1.1 fold enrichment (6-mer frequency, TF over GST control) | 1.2 fold enrichment (6-mer frequency, TF over GST control) | 1.17 fold enrichment (6-mer frequency, TF over GST control) | 1.12 fold enrichment (6-mer frequency, TF over GST control) | –
ACACGA | 1.15 fold enrichment (6-mer frequency, TF over GST control) | 1.04 fold enrichment (6-mer frequency, TF over GST control) | 1.08 fold enrichment (6-mer frequency, TF over GST control) | 1.03 fold enrichment (6-mer frequency, TF over GST control) | 1.11 fold enrichment (6-mer frequency, TF over GST control) | 1.03 fold enrichment (6-mer frequency, TF over GST control) | 1.06 fold enrichment (6-mer frequency, TF over GST control) | –

Source: publication PMC7862700, “An all-to-all approach to the identification of sequence-specific readers for epigenetic DNA modifications on cytosine”
